Screens deposited in PubChem BioAssay by The Scripps Research Institute Molecular Screening Center.
MsrA inhibitor – bovine MsrA enzyme inhibitors, primary screen, biochemical, absorbance, HTS; inhibition, % at 15.5 µM; purified bovine MsrA, absorbance read-out; Methionine sulfoxide reductase A (Bos taurus); 0.75% of 360,000 active; in the data active = inhibition above about 4.5%;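 also: 0% = vehicle wells with enzyme and 100% = reference inhibitor wells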
bovine MsrA act – bovine MsrA enzyme activators, primary screen, biochemical, absorbance, HTS; Methionine sulfoxide reductase A (Bos taurus); purified bovine MsrA, absorbance read-out; AID 602163, 2012; 0.3% of 360,000 active; activation, % at 10.6 µM; in the data active = activation above about 7.5%;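 also: 0% = vehicle and 100% = reference activator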
rCAG binder – binders of r(CAG) RNA repeats, primary screen, biochemical, fluorescence | r(CAG) RNA repeat, TO-PRO-1 dye displacement fluorescence | inhibition, % at 3 µM | 1.3% of 370,000 active;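 active = inhibition above the plate cutoff, the mean of all test compounds on that plate plus 3 SD, cut at about 35% in these data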;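 also: 0% = DMSO alone and 100% = 100 µM mitoxantrone as full dye displacement; higher means more dye released from RNA so lower well fluorescence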
HGIII-sPLA2 inh – human group III sPLA2 inhibitors, primary screen, biochemical, QFRET, BODIPY PC-A2 liposome substrate; Group 3 secretory phospholipase A2 (Homo sapiens), Q9NZ20; AID 743126, 2013; 0.56% of 370,000 active; QFRET BODIPY PC-A2 liposome hydrolysis, fluorescence; inhibition, % at 12.2 µM;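 active = inhibition above mean plus 3 SD of compounds lying within the high and low control bounds, cut at about 19% in these data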;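 also: 0% = median of test compound wells and 100% = no enzyme DMSO wells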
Target sequence (Q9NZ20 whole entry, looked up): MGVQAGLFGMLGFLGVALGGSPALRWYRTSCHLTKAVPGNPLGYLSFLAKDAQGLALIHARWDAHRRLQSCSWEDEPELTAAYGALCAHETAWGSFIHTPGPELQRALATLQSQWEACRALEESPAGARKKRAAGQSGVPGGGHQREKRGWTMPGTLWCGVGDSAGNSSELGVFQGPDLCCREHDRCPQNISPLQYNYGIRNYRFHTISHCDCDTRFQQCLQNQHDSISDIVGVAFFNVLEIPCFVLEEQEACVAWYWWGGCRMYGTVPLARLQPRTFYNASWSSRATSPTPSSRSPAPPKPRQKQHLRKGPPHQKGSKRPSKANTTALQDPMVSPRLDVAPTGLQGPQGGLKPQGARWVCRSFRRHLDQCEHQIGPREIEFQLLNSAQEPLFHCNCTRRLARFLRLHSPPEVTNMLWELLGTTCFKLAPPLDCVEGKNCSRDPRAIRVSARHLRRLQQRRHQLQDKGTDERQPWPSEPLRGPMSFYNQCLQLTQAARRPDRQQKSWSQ
rCAG binder conf – small molecules binding CAG repeat RNA – biochemical, fluorescence, confirmation. shares compounds with rCAG binder. r(CAG) RNA repeat, TO-PRO-1 dye displacement fluorescence. inhibition, % at 3 µM. 70% of 4,300 active. AID 652065, 2013;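 active = inhibition above a per-plate cutoff, the mean inhibition of sample wells plus 3 SD, cut at about 35% in these data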;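 also: loss of TO-PRO-1 fluorescence as compound displaces dye from 1x1 AA loop RNA; 0% = DMSO only wells and 100% = 100 µM mitoxantrone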
dCAG dye counter – displacement of TO-PRO-1 from CAG DNA duplex, counter-screen for rCAG RNA repeat binder project, biochemical, fluorescence, TO-PRO-1 dye, d(CAG) DNA oligo | shares compounds with rCAG binder | d(CAG) DNA oligo TO-PRO-1 dye displacement | inhibition, % at 3 µM | 94% of 4,300 active;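 active = inhibition above its plate's cutoff, the mean test-well inhibition plus 3 SD, cut at about 4.8% in these data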;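 also: 0% = DNA dye mix with DMSO and 100% = 100 µM mitoxantrone; hits displace the dye from DNA and so lower well fluorescence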
DNA CAG DR – inhibitors of DNA CAG/GTC TO-PRO-1 complex, dose response, counter-screen for rCAG RNA repeat binder project, biochemical, fluorescence, TO-PRO-1 dye | shares compounds with rCAG binder | DNA CAG/GTC duplex TO-PRO-1 dye displacement fluorescence | IC50, µM | 20% of 250 active | AID 686960, 2013; in the data active = IC50 below about 10 µM
An asterisk follows results filed as active; i = inactive; . = not tested or not shown. A selection: hits, their analogues and other compounds. The true share with any hit is near 2.8%.

SMILES | MsrA inhibitor | bovine MsrA act | rCAG binder | HGIII-sPLA2 inh | rCAG binder conf | dCAG dye counter | others
CC(C)(C)c1ccc(OCCSc2nc3ccccc3n2CC(=O)O)cc1 | -0.7 | -3.7 | 39.1* | -23.8 | 42.9* | 10.9*
O=C(O)c1ccccc1Nc1ccc([N+](=O)[O-])cc1C(=O)O | 0.3 | 0.2 | 0.2 | -4.6 | . | .
O=c1oc2ccccc2cc1-c1nc(-c2cccs2)cs1 | 0.8 | -2.5 | 41.1* | -5.1 | 11.9 | 8.6*
Nc1ncnc2c1ncn2[C@@H]1O[C@H](C(=O)N[C@@H](CCc2ccccc2)C(=O)N2CCN(CC(=O)N3CCCC3)CC2)[C@@H](O)[C@H]1O | 1.4 | . | -0.1 | 7.5 | . | .
O=C(Nc1ccccc1C(=O)O)c1cc(S(=O)(=O)Nc2ccccc2)ccc1Cl | 0.9 | -4.0 | 46.1* | -15.3 | 35.3* | 7.3*
Cc1c(C(=O)Nc2ccc(S(=O)(=O)Nc3ncccn3)cc2)oc2ccccc12 | 1.5 | -2.4 | 20.1 | -5.8 | . | .
COc1ccc(OC)c(NC(=O)c2nc3ccccc3s2)c1 | -1.7 | -6.2 | 4.8 | 1.3 | . | .
COc1ccc(C(=O)NNC(=S)NC(=O)/C=C/c2cccs2)cc1 | 1.1 | -1.4 | 0.0 | 0.3 | . | .
CCOC(=O)c1ccc(NS(=O)(=O)c2ccc3[nH]c(=O)[nH]c3c2)cc1 | 0.3 | -10.7 | 6.3 | -8.0 | . | .
COc1cc(C2C(C#N)=C(N)N(c3ccc(F)cc3)C3=C2S(=O)(=O)CC3)ccc1O (stereo not drawn) | 4.0 | -3.0 | 38.5* | -32.9 | 14.9 | 9.0*
CSc1nc2c(c(=O)[nH]1)C(c1cccs1)C1=C(CCCC1=O)N2 (stereo not drawn) | -0.5 | 3.0 | 0.7 | 0.9 | . | .
CC(=O)N1c2ccccc2NC2=C(C(=O)CCC2)C1c1ccc(F)cc1 (stereo not drawn) | 3.3 | -1.8 | -2.9 | -0.7 | . | .
CCN1C(=O)/C(=C2\SC(=S)N(NC(=O)c3ccccc3O)C2=O)c2ccccc21 | -0.6 | -3.9 | 76.5* | 6.2 | 86.3* | 57.8*
O=S(=O)(Nc1nc2ccccc2nc1N1CCN(c2ccccc2)CC1)c1ccc(F)cc1 | 1.1 | -7.9 | 69.1* | -15.2 | 67.2* | 28.3*
C/C(=N\N=C(/N)SC1CC(=O)N(c2cccc(Cl)c2)C1=O)c1cccs1 (stereo not drawn) | 1.0 | -4.3 | 53.9* | -58.5 | 72.6* | 28.6* | DNA CAG DR=i
COc1ccc(Cl)cc1NC(=O)CSc1sc2c(O)cc(=O)[nH]c2c1C#N | 1.0 | -3.8 | 55.5* | 1.4 | 31.4 | 15.8*
O=C1NN(c2cccc(Br)c2)C(=O)/C1=C\c1ccc(O)cc1 | 1.9 | -5.0 | 72.0* | -11.3 | 26.8 | 11.5*
CCCC(C(=O)Nc1ccc(S(=O)(=O)Nc2nccs2)cc1)c1ccccc1 (stereo not drawn) | 0.0 | 0.7 | 48.7* | -45.2 | 35.7* | 9.7*
Cc1ccc2nc(SCC(=O)OCc3ccccc3)nc(=O)n2c1 | 1.2 | -2.7 | -3.4 | 3.5 | . | .
Cc1cc2nc(C3CCCCC3)c(CC(C)(C)C)n2c(C)c1Br | 0.2 | -4.0 | 1.8 | 8.2 | . | .
Clc1cccc(-c2nc(-c3ccc(-c4nn[nH]n4)cc3)no2)c1 | -0.5 | 1.1 | 35.5* | -14.0 | 61.8* | 19.3* | DNA CAG DR=i
Cc1c(Cl)cccc1NC(=S)NC(=O)CCN1C(=O)c2ccccc2C1=O | -1.2 | -3.0 | 2.0 | 5.1 | . | .
N=C1SC(c2ccccc2)C(=O)N1c1ncc(Cc2ccccc2Cl)s1 (stereo not drawn) | -0.9 | -1.7 | 58.0* | -4.3 | 71.9* | 31.5* | DNA CAG DR=i
COC(=O)CNC(=O)CSc1nc2c(sc(=S)n2-c2ccccc2)c(=O)[nH]1 | 4.1 | -5.0 | 9.0 | 3.4 | . | .
COc1cc(Cl)cc(C(c2c(C(=O)O)[nH]c3ccccc23)c2c(C(=O)O)[nH]c3ccccc23)c1O | -0.7 | -0.4 | 92.3* | -137.6 | 72.8* | 37.9*
SMILES | MsrA inhibitor | bovine MsrA act | rCAG binder | HGIII-sPLA2 inh | rCAG binder conf | dCAG dye counter | others
O=C(C1=NN[C@@H]2C(=O)N(c3cccc(F)c3)C(=O)[C@H]12)C(c1ccccc1)c1ccccc1 | 0.7 | -3.3 | 23.4 | -33.6 | . | .
O=C(Nc1ccc(Cl)cc1C(=O)N1CCCCC1)c1ccco1 | -0.4 | -4.0 | -2.4 | 0.9 | . | .
S=c1[nH]nc(-c2cc(-c3ccccc3)n[nH]2)n1N=Cc1c[nH]c2ccccc12 | . | . | 78.4* | -15.4 | 65.7* | 22.8*
O=C(CNC(=O)c1ccccc1)OCCOc1cccc(Cl)c1 | -2.0 | 0.0 | -5.6 | 1.6 | . | .
O=[N+]([O-])c1ccc2nc(NS(=O)(=O)c3ccc(Cl)cc3)sc2c1 | 2.7 | 0.6 | 72.2* | -29.8 | 75.7* | 28.5*
Nc1nn2c(-c3ccccc3)cc(=O)[nH]c2c1N=Nc1ccc(Br)cc1 | -1.0 | -3.8 | 34.6* | -0.4 | 80.1* | 39.5*
COc1ccc2nc(N3C(=O)C(O)=C(C(=O)c4ccco4)C3c3ccc(OC)c(OC)c3)sc2c1 (stereo not drawn) | 0.6 | -1.1 | 56.3* | -8.8 | 69.4* | 25.4* | DNA CAG DR=i
COc1ccc(C2=CC3=C(Br)C(=O)C(C)(OC(=O)c4ccco4)C(=O)C3=CO2)cc1 (stereo not drawn) | . | -3.2 | . | . | . | .
O=C(O)COc1ccccc1/C=C1\SC(=O)N(Cc2ccc(F)cc2)C1=O | 1.4 | -1.9 | 37.1* | -13.7 | 39.1* | 5.0*
Cc1ccccc1OCCCC(=O)Nc1ccc(S(=O)(=O)Nc2onc(C)c2C)cc1 | 0.5 | -2.6 | 52.0* | -7.3 | 34.0 | 9.4*
CCN(CC(=O)NC1CCS(=O)(=O)C1)c1nc(-c2ccccc2)nc2ccccc12 (stereo not drawn) | 2.3 | -6.5 | -1.3 | -4.4 | . | .
CC1CCCCC1NC(=O)COC(=O)C12CC3CC(CC(Cl)(C3)C1)C2 (stereo not drawn) | 0.2 | -3.4 | -8.8 | -5.5 | . | .
O=C(Nc1ccccc1C(=O)O)c1cc(S(=O)(=O)N2CCCCC2)c(Cl)cc1Cl | 0.4 | -2.6 | 70.2* | -18.6 | 61.6* | 20.1*
